Assay outcomes from PubChem.
ALOX12 inhib = inhibitors of human 12-lipoxygenase (ALOX12) | P18054 | purified 12-hLO, xylenol orange hydroperoxide absorbance | Potency, µM (series often up to 57.1 µM), most hits filed as inhibitors | 150,000 compounds, 0.12% hits | AID 1452; also: nearly all actives have a fitted effect of over 55% in size
Target sequence (P18054 whole entry, looked up): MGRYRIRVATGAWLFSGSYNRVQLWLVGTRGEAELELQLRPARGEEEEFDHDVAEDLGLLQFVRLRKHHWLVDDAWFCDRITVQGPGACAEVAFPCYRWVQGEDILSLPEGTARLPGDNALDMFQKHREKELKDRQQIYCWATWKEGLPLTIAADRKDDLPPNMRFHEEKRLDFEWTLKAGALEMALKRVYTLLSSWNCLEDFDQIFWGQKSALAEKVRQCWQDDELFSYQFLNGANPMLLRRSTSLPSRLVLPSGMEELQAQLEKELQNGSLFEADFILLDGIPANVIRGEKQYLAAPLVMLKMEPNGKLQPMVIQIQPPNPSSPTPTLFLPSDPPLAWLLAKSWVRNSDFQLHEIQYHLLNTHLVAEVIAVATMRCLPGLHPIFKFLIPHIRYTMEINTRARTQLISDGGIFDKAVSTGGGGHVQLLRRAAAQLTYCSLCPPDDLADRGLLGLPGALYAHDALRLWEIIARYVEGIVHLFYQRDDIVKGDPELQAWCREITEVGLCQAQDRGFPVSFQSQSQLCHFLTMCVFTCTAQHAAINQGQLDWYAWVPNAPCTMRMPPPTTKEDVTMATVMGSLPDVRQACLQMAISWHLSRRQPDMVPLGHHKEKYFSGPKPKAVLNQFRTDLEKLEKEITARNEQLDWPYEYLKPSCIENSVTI
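Purified human 12hLO (150 nM), preincubated 15 min with compound, then 40 uM arachidonic acid for 30 min, room temperature, Hepes pH 7.0 with 0.01% Triton X-100. Hydroperoxide detected by ferrous iron/xylenol orange; 573/405 nm absorbance ratio gives reaction progress.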
HPGD inh = inhibitors of human 15-hydroxyprostaglandin dehydrogenase (HPGD); Potency, µM, usual class: inhibitors; P15428; purified HPGD, NADH fluorescence kinetic, PGE2 substrate; 150,000 compounds, 4.3% hits; AID 894; active = well fitted inhibition curve with a large enough effect, not every such curve was filed as active; inconclusive = small, poorly fitted or top-dose-only effect, or another doubt; inactive = no such curve, though single readings can be large or run the other way
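20 nM HPGD preincubated 15 min at room temperature with compound in 50 mM Tris-HCl pH 8, 0.01% Tween 20. Started with 1 mM NAD+ and 30 uM prostaglandin E2; NADH fluorescence (360/450 nm) read 5 times over 30-s intervals, last minus first.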
p53ts 32C tox = p53ts cell cytotoxicity, permissive temperature | Potency, µM (series often up to 46.1 µM), hits mostly cytotoxic | H1299-p53A138V at 32C, ATP luminescence viability, 24 h | 130,000 compounds, 0.93% hits; also: nearly all actives have a fitted effect of over 55% in size
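H1299-p53 A138V cells (temperature-sensitive p53) exposed 24 h to up to 46 uM compound at 32C, where p53 is wild-type in conformation. Viability read as ATP luminescence and normalised to DMSO and 100 uM tamoxifen. AC50 fitted with the Hill equation.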
p53ts 39C tox = cytotoxicity in p53ts cells at nonpermissive temperature | H1299-p53A138V viability at 39C, ATP luminescence, 24 h | Potency, µM (top dose mostly 46.1 µM), usual class: cytotoxic | 130,000 compounds, 1.5% hits | AID 902; also: nearly all actives have a fitted effect of over 55% in size
HPGD inh conf = confirmation of human HPGD inhibitors; 90 compounds, 90% hits; Potency, µM (highest dose often 57.1 µM), hits mostly inhibitors; shares compounds with HPGD inh; recombinant HPGD, NADH fluorescence, PGE2 substrate; calls by dose curve
Hits are given with their value; n = inactive; u = inconclusive; x = no result given; ! = not confirmed by another sample; [ ] = another dose, or the depositor's remark. Only some compounds are listed: those with a hit (about 4.4% of all), similar ones and a draw of the others. Unless noted, calls follow the shape of the dose curve; as a rule, active = well fitted curve in the direction sought with a large enough effect; inconclusive = small, poorly fitted or top-dose-only effect, or another doubt; inactive = no such curve, though single readings can be large; an effect the other way counts as inactive or inconclusive.

SMILES	ALOX12 inhib	HPGD inh	p53ts 32C tox	p53ts 39C tox	others
Oc1cc2c(cc1O)[C@H]1c3ccccc3CNC1CC2 (stereo partly specified)	x	6.31µM	x	x
O=C(c1sc2ccccc2c1Cl)N1CCC2(CC1)OCCO2	n	14.1µM	n	n
N[C@H](Cc1ccc2oc3cc(=O)c4ccccc4c-3nc2c1)C(=O)O	n[11.4 µM]	n	n[9.22 µM]	n[9.22 µM]
CC(C)C(=O)CP(=O)(O)O	n[11.4 µM]	n	n[9.22 µM]	n[9.22 µM]
O=C(O)[C@H]1[O][Sb][O][C@@H](C(=O)O)C1O (stereo partly specified)	n[11.4 µM]	n	n[9.22 µM]	n[9.22 µM]
O=C(c1ccc2c(c1)ncn2C1CCCCC1)N1CCC2(CC1)OCCO2	n	7.94µM	n	n
CC(C)[C@@]1(NC(=O)[C@@H]2C[C@H]3c4cccc5[nH]cc(c45)C[C@@H]3N(C)C2)O[C@@]2(O)[C@H]3CCCN3C(=O)[C@H](Cc3ccccc3)N2C1=O	u	n	u	31.6µM!
CCCN1CCc2cccc3c2[C@@H]1Cc1ccc(O)c(O)c1-3	u	x	n	u
O=C(O)CNC(=O)c1ccc([As](=O)(O)O)cc1	n[11.4 µM]	n	n[9.22 µM]	n[9.22 µM]
O=C(c1cc2ccccn2n1)N1CCC2(CC1)OCCO2	n	n	n	n
Cc1ccc(-n2sc3ccccc3c2=O)cc1	7.94µM	0.631µM	x	u	HPGD inh conf=0.562µM
O=C(OCc1cc(=O)n2nc(C3CC3)sc2n1)c1ccc(NC(=O)c2ccccc2Cl)cc1	x	x	u	n
C=CCN1C(=O)/C(=C/c2cc(C)n(-c3cccnc3)c2C)C(=O)NC1=S	n	10µM	x	x
CN[C@@H](C)[C@H](O)c1ccccc1	x	0.794µM	x	x	HPGD inh conf=1.41µM
Nc1c(C(=O)Nc2ccc([As](=O)(O)O)cc2)cnc2nnnn12	n[11.4 µM]	n	n[9.22 µM]	n[9.22 µM]
O=P1(Nc2ccc(F)cc2)COc2ccccc2OC1	n	1.12µM	n	n	HPGD inh conf=1µM
CN1C[C@H](C(=O)N[C@]2(C)O[C@@]3(O)[C@@H]4CCCN4C(=O)[C@H](Cc4ccccc4)N3C2=O)C=C2c3cccc4[nH]cc(c34)C[C@H]21	n	u	n[1.84 µM]	n
c1cc(CCN2CCCCC2)ccn1	n[11.4 µM]	n	n[9.22 µM]	n[9.22 µM]
CC(=O)Oc1c2c(c(CC=C(C)C)c3c1C(=O)C1=CC4CC5C(C)(C)OC(C/C=C(\C)C(=O)O)(C4=O)[C@]15O3)OC(C)(CCC=C(C)C)C=C2 (stereo partly specified)	u	28.2µM	3.98µM	3.98µM
C=C(C)c1ccccc1 (tested in a mixture with another compound)	n[11.4 µM]	n	n[9.22 µM]	n[9.22 µM]
CN(N=O)c1cc(O)ccc1O	n	14.1µM	n	n
O=C(O)CNC(=O)[C@@H](CS)Cc1ccccc1	n	7.94µM	n	n
COC(=O)/C(C)=C\CC12OC(C)(C)C3CC(C=C4C(=O)c5c(OC)c6c(c(CC=C(C)C)c5OC431)OC(C)(CCC=C(C)C)C=C6)C2=O (stereo unspecified)	n	n	3.98µM	6.31µM
CC1(C)[C@@H]2CC[C@]1(C)CN(CCC[N+](C)(C)C)C2	n[11.4 µM]	n	n[9.22 µM]	n[9.22 µM]
Cc1ccc(N2C(=O)CC(=O)NC2=O)cc1	n	n	n	n
C[C@@H]1O[C@@H](O[C@H]2C[C@@H](O)[C@]3(CO)[C@@H]4[C@@H](O)C[C@]5(C)[C@H]([C@@H]6COC(=O)C6)CC[C@@]5(O)[C@H]4CC[C@@]3(O)C2)[C@H](O)[C@H](O)[C@@H]1O	n	x	u	u
